Where “and” joins values, the source holds several entries; their conditions need not be identical. Equal entries are not always repeated. Compounds without any hit were thinned out: in the full panel of roughly 83,000, 20% have a hit.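 Growth was measured after 48 h exposure to one concentration of compound in 96-well plates. Values under 10 count as active.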 Calls of active or inactive are those of the source.
What was measured:
Test in all cases: NCI-60 one-dose screen, 48 h (100 = growth as untreated, 0 = no growth, -100 = all killed)
Details in all cases: 10 µM unless noted
HCT-15 colon = system: HCT-15 colon
HT29 colon = system: HT29 colon
SNB-75 CNS = system: SNB-75 CNS
SNB-19 CNS = system: SNB-19 CNS
U251 CNS = system: U251 CNS
PC-3 prostate = system: PC-3 prostate
SK-MEL-5 melanoma = system: SK-MEL-5 melanoma
UACC-62 melanoma = system: UACC-62 melanoma
LOX IMVI melanoma = system: LOX IMVI melanoma
SK-MEL-28 melanoma = system: SK-MEL-28 melanoma
SK-MEL-2 melanoma = system: SK-MEL-2 melanoma
EKVX NSCLC = system: EKVX NSCLC
SN12C renal = system: SN12C renal
UO-31 renal = system: UO-31 renal
TK-10 renal = system: TK-10 renal
ACHN renal = system: ACHN renal
A498 renal = system: A498 renal
CCRF-CEM leukemia = system: CCRF-CEM leukemia
MOLT-4 leukemia = system: MOLT-4 leukemia
CAKI-1 renal = system: CAKI-1 renal

Measured: growth

O=C1/C(=C/c2ccc(-c3cccc(C(F)(F)F)c3)o2)SC(=S)N1CCc1ccc(O)cc1
inactive: HCT-15 colon 68.6% | HT29 colon 80.4% | SNB-75 CNS 56.7% | SNB-19 CNS 104% | U251 CNS 87.2% | PC-3 prostate 62.6% | SK-MEL-5 melanoma 90.1% | UACC-62 melanoma 59% | LOX IMVI melanoma 68.7% | SK-MEL-28 melanoma 95.8% | SK-MEL-2 melanoma 56.4% | EKVX NSCLC 89% | SN12C renal 75.1% | UO-31 renal 52.9% | TK-10 renal 94.1% | ACHN renal 87.4% | A498 renal 65.3% | CCRF-CEM leukemia 14% | MOLT-4 leukemia 37%

N#Cc1ccccc1OCC(=O)Nc1nc2c(s1)COc1ccccc1-2
inactive: HCT-15 colon 103% | HT29 colon 104% | SNB-75 CNS 82.7% | SNB-19 CNS 102% | U251 CNS 98.8% | PC-3 prostate 102% | SK-MEL-5 melanoma 103% | UACC-62 melanoma 82.4% | LOX IMVI melanoma 90.6% | SK-MEL-28 melanoma 116% | SK-MEL-2 melanoma 88.7% | EKVX NSCLC 86.7% | SN12C renal 96.2% | UO-31 renal 72.4% | TK-10 renal 140% | CAKI-1 renal 99.2% | A498 renal 130% | CCRF-CEM leukemia 96% | MOLT-4 leukemia 77.5%

COc1ccc(Oc2nc(Nc3ccc(N4CCOCC4)cc3)ncc2NC(=O)c2cc(OC)cc(OC)c2)cc1
active: A498 renal 8.34%
inactive: HCT-15 colon 67.7% | HT29 colon 72% | SNB-75 CNS 79.1% | SNB-19 CNS 87.4% | U251 CNS 82.7% | PC-3 prostate 67.5% | SK-MEL-5 melanoma 77.2% | UACC-62 melanoma 87.8% | LOX IMVI melanoma 84.7% | SK-MEL-2 melanoma 95.4% | EKVX NSCLC 94.8% | SN12C renal 89% | UO-31 renal 55.5% | TK-10 renal 103% | ACHN renal 86.1% | CAKI-1 renal 100% | CCRF-CEM leukemia 70% | MOLT-4 leukemia 53.3%

CCCCCCCCCCCCCCCCCCn1cc(COc2ccc(C=O)cc2)nn1
inactive: HCT-15 colon 95.9% | HT29 colon 91.6% | SNB-75 CNS 104% | SNB-19 CNS 97.5% | U251 CNS 107% | PC-3 prostate 99% | SK-MEL-5 melanoma 103% | UACC-62 melanoma 91.2% | LOX IMVI melanoma 85.5% | SK-MEL-2 melanoma 96.4% | EKVX NSCLC 90.1% | SN12C renal 97.5% | UO-31 renal 93% | TK-10 renal 99.9% | ACHN renal 104% | CAKI-1 renal 104% | A498 renal 105% | CCRF-CEM leukemia 103% | MOLT-4 leukemia 92.4%

CC[C@]1(O)CC2CN(CCc3c([nH]c4ccccc34)C(C(=O)OC)(c3cc4c(cc3OC)N(C=O)[C@H]3[C@@](O)(C(=O)OC)[C@H](OC(C)=O)[C@]5(CC)[C@@H]6C[C@@H]6CN6CC[C@]43[C@@H]65)C2)C1 (some centres undefined)
inactive: HCT-15 colon 15.5% | SNB-75 CNS 10.8% | SNB-19 CNS 37.5% | PC-3 prostate 17.9% | UACC-62 melanoma 37.2% | LOX IMVI melanoma 26.6% | SK-MEL-2 melanoma 11.6% | EKVX NSCLC 43.4% | SN12C renal 30.1% | UO-31 renal 31.1% | TK-10 renal 50% | ACHN renal 30.9% | CCRF-CEM leukemia 13.6% | MOLT-4 leukemia 13.1%
active: HT29 colon -21.1% | U251 CNS 6.57% | SK-MEL-5 melanoma -49.4% | A498 renal -20%

COc1cc(Cl)cc(-c2nn(C(=O)NS(=O)(=O)c3ccc(Cl)cc3)cc2-c2ccncc2)c1
inactive: HCT-15 colon 98.4% | HT29 colon 30.8% | SNB-19 CNS 97.2% | U251 CNS 70.6% | PC-3 prostate 88.9% | SK-MEL-5 melanoma 95.2% | UACC-62 melanoma 73.3% | LOX IMVI melanoma 45.5% | SK-MEL-2 melanoma 95% | EKVX NSCLC 59.5% | SN12C renal 92.5% | UO-31 renal 63% | TK-10 renal 85.8% | ACHN renal 80.6% | CAKI-1 renal 91% | A498 renal 70.2% | CCRF-CEM leukemia 88% | MOLT-4 leukemia 76.2%
active: SNB-75 CNS -8.56%

Clc1ccc(Nc2nc(Nc3ccc(Cl)cc3)nc(Nc3ccc(-c4cc(-c5cccc(Cl)c5)on4)cc3)n2)cc1
inactive: HCT-15 colon 89.8% | HT29 colon 105% | SNB-75 CNS 99.4% | SNB-19 CNS 101% | U251 CNS 79% | PC-3 prostate 86.7% | SK-MEL-5 melanoma 88% | UACC-62 melanoma 105% | LOX IMVI melanoma 79.4% | SK-MEL-2 melanoma 72.9% | EKVX NSCLC 82.9% | SN12C renal 94.4% | UO-31 renal 90.1% | TK-10 renal 155% | ACHN renal 86.4% | CAKI-1 renal 85.4% | A498 renal 99.9% | CCRF-CEM leukemia 61%
active: MOLT-4 leukemia 7.82%

O=C(NNc1ccccc1)c1ccccc1
inactive: HCT-15 colon 47.7% and 40.7% | HT29 colon 85.5% and 84.8% | SNB-75 CNS 70.6% and 87.6% | SNB-19 CNS 95% and 99.3% | U251 CNS 90.8% | PC-3 prostate 75.1% and 53.8% | SK-MEL-5 melanoma 98.8% and 100% | UACC-62 melanoma 29.6% and 30.9% | LOX IMVI melanoma 58.4% and 52.7% | SK-MEL-28 melanoma 89.8% and 108% | SK-MEL-2 melanoma 81.5% and 49.8% | SN12C renal 84.5% and 80% | UO-31 renal 51.1% | TK-10 renal 65.3% | ACHN renal 57% and 38.5% | CAKI-1 renal 22.7% | A498 renal 118% and 103% | CCRF-CEM leukemia 56.8% and 49.8% | MOLT-4 leukemia 54.4% and 41.3%

COC(=O)N/N=C/c1c[n+]([O-])c2ccccc2[n+]1[O-]
inactive: HCT-15 colon 106% | HT29 colon 106% | SNB-75 CNS 100% | SNB-19 CNS 104% | U251 CNS 96.6% | PC-3 prostate 86% | SK-MEL-5 melanoma 114% | UACC-62 melanoma 101% | LOX IMVI melanoma 97.7% | SK-MEL-2 melanoma 112% | EKVX NSCLC 100% | SN12C renal 99.6% | UO-31 renal 86.6% | TK-10 renal 119% | ACHN renal 100% | CAKI-1 renal 89.1% | A498 renal 98% | CCRF-CEM leukemia 94% | MOLT-4 leukemia 104%

NC(=O)c1c(NC(=O)/C=C/c2cccs2)sc2c1CCC(=O)C2
active: UO-31 renal 5.7% | ACHN renal 5.27%
inactive: HCT-15 colon 13.1% | HT29 colon 15.8% | SNB-75 CNS 56.5% | SNB-19 CNS 64.5% | U251 CNS 22.2% | PC-3 prostate 13.4% | SK-MEL-5 melanoma 24.4% | UACC-62 melanoma 16.9% | LOX IMVI melanoma 18.4% | SK-MEL-28 melanoma 41.8% | SK-MEL-2 melanoma 49.7% | EKVX NSCLC 40.4% | SN12C renal 23.1% | CAKI-1 renal 14.2% | A498 renal 115% | MOLT-4 leukemia 21.8%

COCCn1cc(-c2nc(-c3cn(CCOC)c4ncccc34)cs2)c2ccccc21
inactive: HCT-15 colon 18.1% | HT29 colon 89.5% | SNB-75 CNS 64.6% | SNB-19 CNS 71.1% | U251 CNS 72.8% | PC-3 prostate 73.1% | UACC-62 melanoma 87.1% | LOX IMVI melanoma 86.1% | SK-MEL-2 melanoma 59.9% | EKVX NSCLC 27.9% | SN12C renal 107% | UO-31 renal 98.6% | TK-10 renal 33.3% | ACHN renal 91.6% | CAKI-1 renal 94.6% | A498 renal 123% | CCRF-CEM leukemia 128% | MOLT-4 leukemia 122%
active: SK-MEL-5 melanoma 7.97%

CN(C)c1ccc2nc3ccc(=O)cc-3sc2c1
inactive: HCT-15 colon 36.2% and 37.2% | HT29 colon 39.9% and 40.7% | SNB-75 CNS 94.9% and 36.7% | SNB-19 CNS 55.8% and 45.9% | U251 CNS 21.2% and 33.3% | PC-3 prostate 29.7% and 33% | UACC-62 melanoma 32.5% and 32.9% | SK-MEL-2 melanoma 13.8% and 35.6% | EKVX NSCLC 41.3% | SN12C renal 41.9% and 34.5% | UO-31 renal 14.8% and 31.4% | TK-10 renal 60.9% and 67.4% | ACHN renal 20% and 21.7% | CAKI-1 renal 34.1% and 22.3% | A498 renal 85.7% | CCRF-CEM leukemia 13% and 20.1%
active: SK-MEL-5 melanoma -94.8% and -89.9% | LOX IMVI melanoma 5.56% and 5.52%
-18.7% (active) and 20.2% (inactive): MOLT-4 leukemia

CCCCCCCCn1ccc2cc(NC(=O)CN3CCN(c4nc(C)cc(N5CCCCC5)n4)CC3)ccc21
active: CCRF-CEM leukemia -43.6% | MOLT-4 leukemia 0.667%
inactive: HCT-15 colon 73.2% | HT29 colon 57.4% | SNB-75 CNS 87.6% | SNB-19 CNS 94.3% | U251 CNS 80.4% | PC-3 prostate 71.8% | SK-MEL-5 melanoma 82.1% | UACC-62 melanoma 81.2% | LOX IMVI melanoma 103% | SK-MEL-2 melanoma 114% | EKVX NSCLC 79.4% | SN12C renal 91.9% | UO-31 renal 58.4% | TK-10 renal 98.5% | ACHN renal 91.7% | CAKI-1 renal 86.8% | A498 renal 104%

CCC(=O)Oc1cc(Cl)c(Cl)cc1Cl
inactive: HCT-15 colon 103% | HT29 colon 103% | SNB-75 CNS 89.6% | SNB-19 CNS 113% | U251 CNS 98.1% | PC-3 prostate 96.4% | SK-MEL-5 melanoma 105% | UACC-62 melanoma 108% | LOX IMVI melanoma 105% | SK-MEL-2 melanoma 103% | EKVX NSCLC 102% | SN12C renal 97.9% | UO-31 renal 95.3% | TK-10 renal 98.5% | ACHN renal 101% | CAKI-1 renal 99.2% | A498 renal 83.3% | CCRF-CEM leukemia 105% | MOLT-4 leukemia 111%

Reference: PubChem BioAssay (NCI)
